Test results taken from PubChem BioAssay (NCATS).
Results filed as inconclusive are left out. Active and inactive are the calls of the source. Calls follow the shape of the dose curve; as a rule, active = well fitted curve in the direction sought with a large enough effect; inconclusive = small, poorly fitted or top-dose-only effect, or another doubt; inactive = no such curve, though single readings can be large; an effect the other way counts as inactive or inconclusive.

Experiment: Cellular Toxicity (caspase-3) N2a (AID 665);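 also: compound exposure lasted 16 h at 37 °C before readout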
Conditions: N2a cells, luminescence, normalized: DMSO 0%, 10 µM staurosporine 100%; series mostly up to 92.2 µM; caspase-3 activation: at the top concentration
Procedure, shortened: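 Luminescent Caspase-Glo 3/7 readout in N2a mouse neuroblastoma cells after 16 h compound exposure at 37 °C. Signal scaled to DMSO (basal) and 10 uM staurosporine (100%). Concentration-response fitted with Hill equation for AC50.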

Row | SMILES | caspase-3 activation
1 | Cc1occc(=O)c1O | -1.05% (inactive)
2 | C=C(C)[C@H]1CC=C(C)C(=O)C1 | 7.31% (inactive)
3 | COS(C)(=O)=O | -0.401% (inactive)
4 | CC1=CC(=O)CC(C)(C)C1(O)/C=C/C(C)=C\C(=O)O (stereo not given) | 0.8% (inactive)
5 | C=CC(C)(O)CCC=C(C)C (stereo not given) | -1.78% (inactive)

Experiment: Cellular Toxicity (caspase-3) NIH 3T3 (AID 666);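 also: 0% = DMSO basal and 100% = 100 µM tamoxifen stimulation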
Conditions: NIH 3T3 caspase-3 activation, apoptosis/toxicity, 0% DMSO, 100% is 100 µM tamoxifen; series mostly up to 92.2 µM; caspase-3 activation: at the top concentration
Procedure, shortened: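 NIH 3T3, 1000 cells/well, 5 hr settle then 16 hr compound at 37°C; Caspase-Glo 3/7, 20 min RT, luminescence. DMSO = basal, 100 uM tamoxifen = 100%. Hill-equation AC50, qHTS.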

Row | SMILES | caspase-3 activation
6 | Cc1occc(=O)c1O | 2.42% (inactive)
7 | C=C(C)[C@H]1CC=C(C)C(=O)C1 | -0.325% (inactive)
8 | COS(C)(=O)=O | -2.93% (inactive)
9 | CC1=CC(=O)CC(C)(C)C1(O)/C=C/C(C)=C\C(=O)O (stereo not given) | 0.436% (inactive)
10 | C=CC(C)(O)CCC=C(C)C (stereo not given) | -2.05% (inactive)

Experiment: Cellular Toxicity (caspase-3) Renal Proximal Tubule (AID 667);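 also: cells exposed to compound for 16 hours at 37 °C before detection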
Conditions: renal proximal tubule cells, primary cells freshly taken from rat, solvent-only wells 0%, staurosporine 100%; series mostly up to 91.7 µM; caspase-3 activation: at the top concentration
Procedure, shortened: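 Caspase 3/7 activation measured by luminescent aminoluciferin release in primary rat proximal tubule cells after 16 hr compound exposure at 37 °C. AC50 from Hill-fitted concentration-response, scaled between DMSO and 10 uM staurosporine.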

Row | SMILES | caspase-3 activation
11 | Cc1occc(=O)c1O | -1.34% (inactive)
12 | C=C(C)[C@H]1CC=C(C)C(=O)C1 | 9.39% (inactive)
13 | COS(C)(=O)=O | -3.73% (inactive)
14 | CC1=CC(=O)CC(C)(C)C1(O)/C=C/C(C)=C\C(=O)O (stereo not given) | 0.42% (inactive)
15 | C=CC(C)(O)CCC=C(C)C (stereo not given) | -3.18% (inactive)
